# Measured values: the supplement of paper PMC9446081
# Hit rate of the full screen: of about 39,000 compounds, about 220 (0.56%) showed activity. The sample holds actives, similar compounds and a random draw of the others, so the mix is not that of the screen. A number with no mark means an inactive call.
# Tested on: Escherichia coli K-12 BW25113
# Assay: relative growth (OD600 normalised to plate interquartile mean) (fraction); higher = less growth inhibition, active = 0.2 or less
# Conditions: 50 µM; LB; incubation time: overnight (16-24 h)
# 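Also: Wild-type cells incubated without shaking, value is the mean of two biological replicates.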
row,SMILES,relative growth
1,CO/N=C(\C(=O)N[C@@H]1C(=O)N2C(C(=O)O)=C(C)CS[C@H]12)c1csc(N)n1,0.0368 (active)
2,CCCN1C[C@H](C)[C@@H](O)[C@](C)(O)[C@@H](CC)OC(=O)[C@H](C)[C@@H](O[C@H]2C[C@@](C)(OC)[C@@H](O)[C@H](C)O2)[C@H](C)[C@@H](O[C@@H]2O[C@H](C)C[C@H](N(C)C)[C@H]2O)[C@](C)(O)C[C@H]1C,0.116 (active)
3,CCCCCCCCCCCCC[N+](C)(C)Cc1ccccc1.O.[Cl-],0.0544 (active)
4,C[C@H](CO)N1C[C@H](C)[C@@H](CN(C)S(=O)(=O)c2cn(C)cn2)Oc2ccc(NC(=O)Nc3ccc(F)cc3)cc2CC1=O,0.986
5,O=C(Cn1nnc2ccccc2c1=O)Nc1nnc[nH]1,0.982
6,CC[C@@H](C)[C@H]1O[C@@]2(CC[C@@H]1C)C[C@H]1C[C@@H](CC=C(C)[C@@H](O[C@H]3C[C@@H](OC)[C@@H](O[C@H]4C[C@@H](OC)[C@@H](O)[C@@H](C)O4)[C@@H](C)O3)[C@@H](C)C=CC=C3CO[C@H]4[C@@H](O)C(C)=C[C@@H](C(=O)O1)[C@]34O)O2.CO[C@H]1C[C@@H](O[C@@H]2[C@@H](OC)C[C@@H](O[C@@H]3C(C)=CC[C@@H]4C[C@@H](C[C@@]5(CC[C@@H](C)[C@H](C(C)C)O5)O4)OC(=O)[C@@H]4C=C(C)[C@H](O)[C@@H]5OCC(=CC=C[C@@H]3C)[C@@]45O)O[C@@H]2C)O[C@@H](C)[C@@H]1O,1
7,C[C@@H]1CCCCO[C@H](CN(C)C(=O)Nc2ccc(C(F)(F)F)cc2)[C@@H](C)CN([C@@H](C)CO)C(=O)c2cc(NC(=O)c3ccncc3)ccc2O1,0.979
8,C[C@@H]1CCCCO[C@H](CN(C)C(=O)NC2CCCCC2)[C@@H](C)CN([C@H](C)CO)C(=O)c2cc(NS(=O)(=O)c3ccccc3)ccc2O1,0.983
9,COc1ccc(Cc2nn[nH]n2)cc1,1
10,CC(=O)NCC1CN(c2ccc(N3CCOCC3)c(F)c2)C(=O)O1 (stereo not drawn),0.701
11,Nc1ncccc1O,1.03
12,CCn1cc(C(=O)N2CCN(C)CC2)c(=O)c2cc(S(=O)(=O)N(C)C)ccc21,0.974
13,CN(C)C1C(O)=C(C(N)=O)C(=O)C2(O)C(O)=C3C(=O)c4c(O)ccc(Cl)c4C(O)C3CC12.Cl (stereo not drawn),0.0565 (active)
14,COc1ccc(S(=O)(=O)Nc2cccc3c2O[C@@H](CN(C)C(=O)NC(C)C)[C@H](C)CN([C@H](C)CO)C3=O)cc1,0.978
15,CO/N=C(\C(=O)N[C@@H]1C(=O)N2C(C(=O)O[C@@H](C)OC(C)=O)=C(COC(N)=O)CS[C@H]12)c1ccco1,1.01
16,CC(C)NC(=O)N[C@H]1CC[C@H](CCN)O[C@@H]1CO,0.987
17,COc1ccc(S(=O)(=O)N(C)C[C@H]2OCCCC[C@H](C)Oc3ccc(NS(=O)(=O)c4cn(C)cn4)cc3C(=O)N([C@@H](C)CO)C[C@@H]2C)cc1,1
18,C/C=C/c1ccc2c(c1)O[C@@H](CN(C)C(=O)c1ccc3c(c1)OCO3)[C@@H](C)CN([C@H](C)CO)S2(=O)=O,1.01
19,CC1=C(/C=C/C(C)=C/C=C/C(C)=C/C(=O)O)C(C)(C)CCC1,0.987
20,O=C(c1ccccc1F)N1CCNCC1,0.999
21,COc1ccc(S(=O)(=O)Nc2cccc3c2O[C@@H](CN(C)S(=O)(=O)c2ccc(OC)cc2)[C@H](C)CN([C@@H](C)CO)C3=O)cc1,1.01
22,CC[C@H]1OC(=O)[C@H](C)[C@@H](O[C@H]2C[C@@](C)(OC)[C@@H](O)[C@H](C)O2)[C@@H](C)[C@@H](O[C@H]2O[C@H](C)C[C@H](N(C)C)[C@H]2O)[C@](C)(O)C[C@@H](C)C(=O)[C@H](C)[C@@H](O)[C@]1(C)O,0.375
23,CCC1OC(=O)C(C)C(OC2CC(C)(OC)C(O)C(C)O2)C(C)C(OC2OC(C)CC(N(C)C)C2O)C(C)(O)CC(C)C(=O)C(C)C(O)C1(C)O.CCCCCCCCCCCCCCCCCC(=O)O (stereo not drawn),0.665
24,COc1ccc(S(=O)(=O)N(C)C[C@H]2Oc3ccc(NS(=O)(=O)c4ccc(F)cc4)cc3C(=O)N([C@H](C)CO)C[C@H]2C)cc1,1.02
25,CN1CCN(C(=O)C[C@@H]2CC[C@@H]3[C@H](COC[C@H](O)CN3C(=O)Nc3ccc4c(c3)OCO4)O2)CC1,0.974
26,Cc1scc2c1N(C(=O)CN1CCN(C)CC1)c1ccccc1NC2=O.Cl,0.044 (active)
27,CCC1OC(=O)C(C)C(OC2CC(C)(OC)C(O)C(C)O2)C(C)C(OC2OC(C)CC(N(C)C)C2O)C(C)(O)CC(C)CN(C)C(C)C(O)C1(C)O (stereo not drawn),0.0435 (active)

row,SMILES,relative growth
1,CO[C@@]12[C@@H]3N[C@@H]3CN1C1=C(C(=O)C(N)=C(C)C1=O)[C@@H]2COC(N)=O,0.0651 (active)
2,Nc1nc(/C(=N/O)C(=O)N[C@@H]2C(=O)N3C(C(=O)O)=C(/C=C4\CCN([C@@H]5CCNC5)C4=O)CS[C@H]23)ns1,0.0367 (active)
3,CNC1C(OC2C(OC3C(O)C(O)C(NC(=N)N)C(O)C3NC(=N)N)OC(C)C2(O)CO)OC(CO)C(O)C1O.O=S(=O)(O)O (stereo not drawn),0.0643 (active)
4,CC(C)NC(=O)N[C@@H]1CC[C@@H](CCN)O[C@H]1CO,0.989
5,CO[C@@]1(NC(=O)CSC[C@@H](N)C(=O)O)C(=O)N2C(C(=O)O)=C(CSc3nnnn3C)CS[C@@H]21,1
6,C[C@@H]1CN([C@@H](C)CO)C(=O)Cc2cc(NC(=O)Cc3ccccc3)ccc2O[C@@H]1CN(C)Cc1ccc(Oc2ccccc2)cc1,0.987
7,CCn1cc(C(=O)O)c(=O)c2ccc(C)nc21,1.02
8,CN[C@@H]1[C@H](O[C@H]2[C@H](O[C@@H]3[C@@H](O)[C@H](O)[C@@H](NC(=N)N)[C@H](O)[C@H]3NC(=N)N)O[C@@H](C)[C@]2(O)C=O)O[C@@H](CO)[C@H](O)[C@H]1O,0.972
9,NCC1OC(OC2C(N)CC(N)C(OC3OC(CO)C(O)C(N)C3O)C2O)C(N)C(O)C1O.O=S(=O)(O)O (stereo not drawn),0.0483 (active)
10,CCC1OC(=O)C(C)C(OC2CC(C)(OC)C(O)C(C)O2)C(C)C(OC2OC(C)CC(N(C)C)C2O)C(C)(OC)CC(C)C(=O)C(C)C(O)C1(C)O (stereo not drawn),0.536
11,O=c1[nH]c(=O)n(C2CC(O)C(CO)O2)cc1I (stereo not drawn),1.06
12,COc1ccc(CN(C)C[C@@H]2Oc3c(NC(=O)Nc4ccc(C(F)(F)F)cc4)cccc3C(=O)N([C@@H](C)CO)C[C@H]2C)cc1,0.818
13,Cc1noc(C)c1S(=O)(=O)N(C)C[C@@H]1Oc2ccc(NS(C)(=O)=O)cc2CC(=O)N([C@@H](C)CO)C[C@H]1C,1.01
14,O=C(C[C@H]1C=C[C@H](NS(=O)(=O)c2ccccc2F)[C@@H](CO)O1)NCCCN1CCOCC1,0.993
15,CC[C@@H]1OC(=O)[C@H](C)[C@@H](O[C@H]2C[C@@](C)(OC)[C@@H](O)[C@H](C)O2)[C@H](C)[C@@H](O[C@@H]2O[C@H](C)C[C@H](N(C)C)[C@H]2O)[C@](C)(O)C[C@@H](C)/C(=N\OCOCCOC)[C@H](C)[C@@H](O)[C@]1(C)O,0.165 (active)
16,C[C@@H]1CN([C@H](C)CO)C(=O)c2cccc(NS(=O)(=O)c3cn(C)cn3)c2O[C@@H]1CN(C)CC1CCCCC1,0.98
17,NCC1OC(OC2C(N)CC(N)C(O)C2OC2OC(CO)C(O)C2O)C(N)C(O)C1O.O=S(=O)(O)O (stereo not drawn),0.78
18,NC[C@H]1O[C@H](O[C@@H]2[C@H](O)[C@@H](O[C@H]3O[C@H](CO)[C@@H](O)[C@H](N)[C@H]3O)[C@H](N)C[C@@H]2N)[C@H](O)[C@@H](O)[C@@H]1O,0.983
19,C=CC1=C(C(=O)O)N2C(=O)C(NC(=O)C(=NOCC(=O)O)c3csc(N)n3)C2SC1 (stereo not drawn),1.01
20,COc1ccc(C(=O)O)c(O)c1OC,1.03
21,Cc1noc(C)c1NC(=O)N(C)C[C@H]1Oc2ccc(NS(=O)(=O)c3cn(C)cn3)cc2C(=O)N([C@H](C)CO)C[C@H]1C,0.989
22,NCC1OC(OC2C(N)CC(N)C(OC3OC(CO)C(O)C(N)C3O)C2O)C(O)C(O)C1O.O=S(=O)(O)O (stereo not drawn),0.982
23,CCC1OC(=O)C(C)C(OC2CC(C)(OC)C(O)C(C)O2)C(C)C(OC2OC(C)CC(N(C)C)C2O)C(C)(O)CC(C)C(=NOCOCCOC)C(C)C(O)C1(C)O (stereo not drawn),0.613
24,NC(=O)[C@@H]1CC[C@@H]2CN1C(=O)N2OS(=O)(=O)O,0.19 (active)
25,C[C@@H]1CN([C@H](C)CO)C(=O)Cc2cc(NC(=O)Nc3ccc(F)cc3)ccc2O[C@@H]1CN(C)Cc1ccc(Cl)c(Cl)c1,1.02
26,CN[C@@H]1[C@H](O[C@H]2[C@H](O[C@H]3[C@H](O)[C@@H](O)[C@H](NC(=N)N)[C@@H](O)[C@@H]3NC(=N)N)O[C@@H](C)[C@]2(O)C=O)O[C@@H](CO)[C@H](O)[C@H]1O,0.888
